Laboratory results as given in PubChem BioAssay (EPA / NIEHS).
Active and inactive are the calls of the source. Rule for the calls: active = hit-call score of the fitted dose curve at least 0.9, where 1 is the maximum; inactive = score below 0.9.

Legend:
[1] = CCTE_Harrill_HTTr_Viability_MCF7: CCTE's 6-hour Cell Viability Assessment for the High-Throughput Transcriptomics (HTTr) Platform, in MCF-7 cells cultured in DMEM + 10% fetal bovine serum, Harrill Lab (AID 2284010)
How it was run: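 PI exclusion, high-content imaging; 8-pt dilution series, 6 h exposure; bidirectional fit vs DMSO (neg. ctrl/baseline); gain of signal = loss of membrane integrity.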

[2] = CCTE_Harrill_HTTr_Apoptosis_MCF7: CCTE's 6-hour Apoptosis Assessment for the High-Throughput Transcriptomics (HTTr) Platform, in MCF-7 cells cultured in DMEM + 10% fetal bovine serum, Harrill Lab (AID 2284011)
How it was run: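 Apoptosis in MCF-7 cells grown in DMEM with 10% fetal bovine serum was scored after a six hour exposure by high content imaging of caspase-3/7 activation (CellEvent Caspase 3/7 Green), with DMSO serving as negative control and baseline.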

Row | Structure (SMILES) | outcome [1] | outcome [2]
1 | O=C(O)/C=C/c1ccccc1 | inactive | inactive
2 | CC(C)(O)Cc1ccccc1 | inactive | inactive
3 | CC(=O)OCC=C(C)C | inactive | inactive
4 | CC(=O)CCC=C(C)C | inactive | inactive
5 | CCOC(=O)C1=NN(c2ccc(Cl)cc2Cl)C(C)(C(=O)OCC)C1 (stereo not drawn) | inactive | inactive
6 | NNS(=O)(=O)c1ccc(Oc2ccc(S(=O)(=O)NN)cc2)cc1 | inactive | inactive
7 | c1ccc2cnccc2c1 | inactive | inactive
8 | CC(=O)CC(=O)Nc1ccccc1C | inactive | inactive
9 | CC(=O)OC/C=C(/C)CCC=C(C)C | inactive | inactive
10 | CCCCOCCOC(=O)COc1ccc(Cl)cc1Cl | inactive | inactive
11 | O=C(O[C@@H]1Cc2c(O)cc(O)cc2O[C@@H]1c1cc(O)c(O)c(O)c1)c1cc(O)c(O)c(O)c1 | inactive | inactive
12 | O=C(Oc1ccccc1)c1ccccc1O | inactive | inactive
13 | O=C(O)CCCC(=O)O | inactive | inactive
14 | CCCCC1C(=O)N(c2ccccc2)N(c2ccccc2)C1=O | inactive | inactive
